Assay results from PubChem BioAssay AID540303 (National Center for Advancing Translational Sciences (NCATS), 2011).
Among all 330,000 compounds or so, about 1,000 (0.3%) were called active. Inconclusive results (about 3%) are left out. This is one part of a sample in which actives are shown more often than they occur. Calls come from the whole dose curve; as a rule, active = well fitted inhibition curve with a large enough effect; inconclusive = small, poorly fitted or top-dose-only effect; inactive = no such curve, though single readings can be large or run the other way; tested in mouse RAW 264.7 cells.

Assay: qHTS for Inhibitors of Cell Surface uPA Generation; note: nearly all actives have a fitted effect of over 55% in size
Details: cell surface uPA generation assay; series mostly up to 38.3 µM; activity change, negative = inhibition: at the top concentration
Source text: The overall objective of this project is to perform a quantitative high throughput screen (qHTS) to identify novel compounds that inhibit the generation of cell surface urokinase activity. The urokinase plasminogen activator (uPA) is one of the two primary endogenous systems that mediate plasminogen activation into plasmin. Members of this system, including uPA and its receptor (uPAR), are overexpressed in several malignant tumors. This system plays a major role in adhesion, migration, invasion and metastasis of cancer cells. Small molecule inhibitors of the uPA system will serve as probes to understand the molecular mechanisms of the uPA cascade and better understanding the microenvironmental circumstances that facilitate the activation of plasminogen by uPA, and finally may provide novel candidate agents for anticancer drug therapy.
[…] […] Upon inhibition of the uPA activation cascade, the subsequent cell surface uPA activity-dependent translocation of LF into the cytoplasm is inhibited. ATP-Lite is used to measure intracellular ATP concentrations, which remain increased if LF entry into the cytoplasm is inhibited. This validation assay was performed using a small set of validation compounds.
NIH Chemical Genomics Center [NCGC]
NIH Molecular Libraries Probe Centers Network [MLPCN]
Assay Submitter (PI): Thomas Bugge, National Institute of Dental and Craniofacial Research, NIH
Cultured RAW 264.7 were dispensed into 1536-well clear bottom, white walled tissue culture plates at a density of 4000 cells/well and were incubated overnight (12-16 h) at 37 C in a 5% CO2 incubator. Serially diluted compounds in 23 nl DMSO were added to cells. […] Compound and reagent-treated plates were incubated for 24 h at 37 C in a 5% CO2 incubator. Perkin Elmer ATPlitetrade mark 1 step (3 ul) was then added to each well. Luminescence was detected using a Perkin Elmer ViewLuxtrade mark plate reader.
1.Dispensing RAW 264.7 cells into 1536-well, white walled tissue culture plates at a density of 4000 cells/well (4 uL).
2.Incubation at 37 C in a 5% CO2 incubator overnight.
3.Serially diluting compounds (1:5 serial dilution; 0.0024 uM to […] final concentration) in 23 nl DMSO.
5.Incubating the compound and reagent-treated plates for 24 hours at 37 C in a 5% CO2 incubator.
6.Adding ATP-Lite (3 ul).
7.Reading plates by ViewLux with an exposure length of 5 seconds.
% is set by controls: 0 for no effect and ±100 for the full control effect; potency is the fitted concentration of half-maximal effect.

| SMILES | activity change, negative = inhibition | Potency |
| --- | --- | --- |
| COc1ccc(-c2ccc3c(c2)[C@@H]2C[C@H](N(C)S(=O)(=O)c4ccccc4)[C@H]([C@H](C)O)C(=O)N2CC3)cc1 | -19.2% (inactive) |  |
| CC(NC(=O)c1ccccc1)C(=O)Nc1ccccc1 (stereo not given) | 2.25% (inactive) |  |
| Cc1c(/C=N\NC(=O)c2cc3ccccc3o2)c2ccccc2n1C |  | 3.55 µM (active) |
| Nc1c(C(=O)NCc2ccccc2)nnn1Cc1cccc(Cl)c1 |  | 11.2 µM (active) |
| CC(Nc1ccc([N+](=O)[O-])cc1[N+](=O)[O-])c1ccccc1 (stereo not given) | 6.84% (inactive) |  |
| NN=C(NN=Cc1ccccc1)c1ccccc1 | -1.74% (inactive) |  |
| Oc1cccc(/C=N/Nc2ccc(Cl)nn2)c1O |  | 2.82 µM (active) |
| CN(C(=O)c1cccc(NC(=O)Cc2cccc(NC(=O)C3CCCN(C(=O)C4CC4)C3)c2)c1)C1CCC1 (stereo not given) | 14.2% (inactive) |  |
| CC(=O)Nc1ccc(Nc2c3ccccc3nc3ccccc23)cc1 |  | 1 µM (active) |
| CCOc1ccccc1NC(=S)C(=C([O-])c1ccc2c(c1)OCCO2)[n+]1ccc(CC)cc1 | -8.87% (inactive) |  |
| Cn1c(CCN2CCCCCC2)nc2cc(NC(=O)Nc3ccccc3)ccc21 | -5.98% (inactive) |  |
| COc1cccc(/C=N/Nc2ccc(S(=O)(=O)Nc3ccccc3C(=O)O)cc2[N+](=O)[O-])c1O | 0.183% (inactive) |  |
| O=C1C[C@@H]2c3c(cccc3CN1Cc1ccccc1)C[C@@H](O)[C@H]2O | 4.62% (inactive) |  |
| O=C(NCCCn1ccnc1)c1cc(-c2ccccc2)on1 |  | 5.62 µM (active) |
| O=C1CC(N2CCN(C(c3ccccc3)c3ccccc3)CC2)C(=O)N1 (stereo not given) | -0.34% (inactive) |  |
| CN(C)C(CNC(=O)c1cc2ccccc2o1)c1ccccc1 (stereo not given) | 0.0215% (inactive) |  |
| CSCCC(NC(=O)COc1ccccc1)C(=O)OCc1ccc(Cl)cc1 (stereo not given) | 1.9% (inactive) |  |
| COc1ccc(S(=O)(=O)N2C[C@H]3CON(C)[C@H]3C[C@H]2c2cccc(Br)c2)cc1 | -0.931% (inactive) |  |
| O=C(Nc1ncccc1O)c1ccc(S(=O)(=O)N2CCCC2)cc1 |  | 7.94 µM (active) |
| COc1ccc2c(c1)C(=O)CC(c1ccccc1)O2 (stereo not given) | -5.17% (inactive) |  |
| Cc1ccsc1/C=N/Nc1ccc(Cl)nn1 | 11.8% (inactive) |  |
| Cc1cc(C)c([N+](=O)[O-])cc1-c1ccc(/C=N/NC(=O)c2nonc2N)o1 | 2.06% (inactive) |  |
| CCCCC(=O)NC(c1ccc(OC)c(OC)c1)c1ccc2cccnc2c1O (stereo not given) | -13.8% (inactive) |  |
| CN(C(=O)c1cc2c(=O)n3ccccc3nc2s1)C1CCCCC1 | -10.8% (inactive) |  |
| CN1CCN(CCCNC(=O)c2ccc(/C=C3\Oc4ccccc4N(Cc4ccc(Cl)cc4)C3=O)cc2)CC1 | -12.9% (inactive) |  |
| C=CCOC(=O)N1CCC2CC1c1cc(-c3ccc(OC)cc3)ccc12 (stereo not given) | 6.22% (inactive) |  |
| Cc1ccc(C(=O)O/N=C(\N)c2ccccn2)cc1Cl |  | 8.91 µM (active) |
| CC1CCN(c2ccc(C(=O)NCc3ccc4c(c3)OCO4)cc2[N+](=O)[O-])CC1 | 1.21% (inactive) |  |

| SMILES | activity change, negative = inhibition | Potency |
| --- | --- | --- |
| Cc1c(/C=N/N2C(=O)C3C4C=CC(C4)C3C2=O)c2ccccc2n1C (stereo not given) | 7.94% (inactive) |  |
| CCOc1ccc(/C=C(/C#N)c2nnc(N3CCOCC3)n2-c2ccccc2)cc1OC | -3.57% (inactive) |  |
| CC(C)[C@@H](C(=O)OCC(=O)c1ccc2c(c1)NC(=O)CO2)N1C(=O)c2ccccc2C1=O | 0.762% (inactive) |  |
| Cc1cn(C2CC(O)C(CO)O2)c(=O)n(CCCc2ccccc2)c1=O (stereo not given) | -2.05% (inactive) |  |
| Cc1ccc(C(=O)N2CCN(C(=O)N3CCOCC3)CC2)cc1 | 1.5% (inactive) |  |
| CC(=O)OCC(=O)C1(O)CCC2C3CC(C)C4=CC(=O)CCC4(C)C3C(O)CC21C (stereo not given) | -5.75% (inactive) |  |
| COc1cc(/C=N/N=C(\N)c2nonc2N)cc(OC)c1OC | 2.87% (inactive) |  |
| COc1cc(/C=C2\Oc3ccc(C#Cc4ccc(O)cc4)cc3C2=O)cc(OC)c1 |  | 4.47 µM (active) |
| O=C(NCCc1ccccc1)c1cccc(NC(=O)c2ccccc2)c1 | 1.44% (inactive) |  |
| O=C(Nc1ncccc1O)c1ccc(S(=O)(=O)N2CCCCCC2)cc1 | 0.388% (inactive) |  |
| CC(=O)Nc1ccc(C(=O)Nc2cc(S(=O)(=O)N3CCOCC3)ccc2N2CCOCC2)cc1 | -3.85% (inactive) |  |
| O=C(NCCCn1ccnc1)c1cc(Br)c(Br)s1 | 5.42% (inactive) |  |
| CC(=NNC(=S)N1CCCCCC1)c1ccccn1 | -9.94% (inactive) |  |
| CC(=O)OC1CCC2(C)C(=CCC3C4CC(=O)N(O)C(=O)C4(C)CCC32)C1 (stereo not given) | -4.19% (inactive) |  |
| COc1ccc(N=C2C=CC(=O)O2)cc1 | -4.89% (inactive) |  |
| COC(=O)c1c(CCl)noc1C(=O)NC(C)C |  | 10 µM (active) |
| COc1cccc(CNC(=O)c2nnn(CC(=O)Nc3cc(Cl)ccc3C)c2N)c1 | -7.07% (inactive) |  |
| CSCCC(NC(=O)COc1ccccc1)C(=O)N1CCN(c2cccc(C(F)(F)F)c2)CC1 (stereo not given) | -9.29% (inactive) |  |
| COc1ccc(C(=O)Nc2nncs2)c(OC)c1 |  | 11.2 µM (active) |
| COc1cccc(/C=N/Nc2ccc(Cl)nn2)c1 | 5.63% (inactive) |  |
| CCc1ccc(C(=O)C(C)OC(=O)CN2C(=O)NC3(CCCC3)C2=O)cc1 (stereo not given) | -1.56% (inactive) |  |
| CC(C)OC(=O)c1ccc(NCc2cc(O)ccc2O)cc1Cl | 4.35% (inactive) |  |
| CCCCCOc1ccc(CSC2=NCCN2)cc1[N+](=O)[O-] |  | 10 µM (active) |
| C=CCN(C(=O)Nc1ccc2c(c1)nc(C)n2C)c1ccccc1 | -18% (inactive) |  |
| COc1ccc(CNCCCn2cnc3c(OCc4ccccc4)ncnc32)cc1 | -11.6% (inactive) |  |
| COC(=O)Cc1nc2c(N)nc(N)nc2[nH]c1=O | 5.49% (inactive) |  |
| CN(C(=O)CSc1nncc2ccccc12)C1CCCCC1 | 3.3% (inactive) |  |
